system: RARa homodimer (NR concentration 270 nM); assay: PBM binding z-score (relative to random genomic background probes); higher = stronger binding; sequences stand for … in GC…GCGATTGACAGCGTAGAATGAAGG
Procedure, shortened: (§1)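 Random background probes are the reference for binding z-scores. These scores derive from regression-normalized fluorescence on custom Agilent 4×180K protein-binding microarrays incubated 1 h with ligand-free nuclear receptor dimers. Binding was detected with antibodies against each partner (one per run).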

Row | Sequence | PBM binding z-score
1 | CAGCCTAGGTCAAGGCCAGTATAGGAGGAACGTT | -0.377
2 | AGAATGAGGTTAAGATCAGGGTAACAGAATACAT | 0.262
3 | GGAACGAGGGCATTCGAGTTAATAGCATGGCGAT | -0.33
4 | TCTAGTTGGTCACGAAGGTCACACACGACGGGTA | 2
5 | AATACAGGGTCATCGTAGGACAGAGTACGCACAG | 0.937
6 | CCTACTGGGACACGAAAGGTCATTGATTCAGTGA | 1.59
7 | ATCTCTAGATAACAAGTTCAGTGAAAGAGAGGAC | 0.589
8 | TAGCCTCGGTCATGGGCCAGTATACCACGCGAAC | -0.653
9 | AGAATGAGGTTACCAAGGATCAGGGAAACGCTTG | -0.233
10 | CCTACCAGGCCAATCTGGGTCACTCAAGGCTTGA | 0.203
11 | TCTCGGAGGAGACGAAAGGTCAGAGCTCGACATC | 1.35
12 | AGTCGAAGTTCACTAGGTAACGTAAGATTCAGCT | 0.371
13 | CGTCAAAGTTCAACTAAGATAACGTAAAGCACGC | 2.93
14 | TAGCCTAGGTCATTGGGCCAGTACAGTACGCATC | -0.528
15 | CGAAATAGGTCAGAACAGGACAGTGAAGGATGAT | 1.05
16 | CCTGCTAGGTCATGGTCAACTAATCTACAGTATG | 0.861
17 | CCTACTGGGCCAAGGACATTGATCAGTCAAAGCA | -0.533
18 | CATCCAAGGTCAATGCTAGGTCAGTGAAAGCATT | 2.23
19 | AGTCAAAGTTCATCTCGGTAACGTAAGATATGCT | 1.33
20 | GCTTGTTGATCAAGGTTAAGAAAGACTAAGCTAA | 0.254

Row | Sequence | PBM binding z-score
21 | AGTCAAAGTTCAGAACGAGGTAACGTAAAGCACG | 0.271
22 | CCTACTGGACCAAAGGTCATTGATTCCAATGCTC | 2.78
23 | CCTCGGAGGACAACAGGAGGTCAGAGTTGCCAGA | 0.759
24 | TCTTGTAGATCAATAGAGGTTAACAAAGTGCGCT | 0.875
25 | GCTGCTAGGTCAACTGATGGTCAGCCAAAGCTCG | -0.0572
26 | ACTAGCAGGCCCAGGGTCACTCAAGATTAGTCCG | -0.377
27 | TCTGCTAGGTCAGTTGGTGAGCTAACGAGCTGCC | -1.25
28 | TCTGGGAGGACACGAAGGTCAGAGCTTTCCAGAG | 0.238
29 | ATCGAAAGGTCGTTAGGTGAGTATACAGAAAGGC | 0.848
30 | GCTTACGGGTCAAAGGTTATAGGATGAATAGAAT | 1.33
31 | TCTGCTAGGTCAACGCTGGTCAGCTAATCTGCTA | -1.41
32 | TTACCAAGGTGATCTGAGGTCGTTGATCCAACTC | 0.209
33 | CAGCCGAGGTCAGGGCCAGTATAGGAGGAACGTT | 0.349
34 | CCTCTGAGGACAGAAGGTCAGAGCTGTCCGCTTT | -0.25
35 | TAGCCTAGGTCATTGAGCCAGTATAGTACGCATC | -0.419
36 | AATACAGGGTCATCGTAGGCTAGAGTACGCACAG | 1.03
37 | TTACCAAGGTGAAAGGTCGATGATGCACGCCTTG | 0.188
38 | AAAGACAGGTGATGAAGGTAACTCAGGCTATCAT | 1
39 | CCTAGCAGGCCAATCTGGGTCAATCAAGGCTTGA | -0.918
40 | TCTATTAGTTGAAGGGCAGCCGACGAGTCCGTTT | 0.781

system: RARb:RXRa (NR concentration 270 nM, RXRa partner concentration 90 nM); assay: as above
Procedure, shortened: as §1

Row | Sequence | PBM binding z-score
41 | CAGCCTAGGTCAAGGCCAGTATAGGAGGAACGTT | 4.07
42 | AGAATGAGGTTAAGATCAGGGTAACAGAATACAT | 2.08
43 | GGAACGAGGGCATTCGAGTTAATAGCATGGCGAT | 1.8
44 | TCTAGTTGGTCACGAAGGTCACACACGACGGGTA | 4.01
45 | AATACAGGGTCATCGTAGGACAGAGTACGCACAG | 4.22
46 | CCTACTGGGACACGAAAGGTCATTGATTCAGTGA | 4.06
47 | ATCTCTAGATAACAAGTTCAGTGAAAGAGAGGAC | 1
48 | TAGCCTCGGTCATGGGCCAGTATACCACGCGAAC | 2.42
49 | AGAATGAGGTTACCAAGGATCAGGGAAACGCTTG | 2.04
50 | CCTACCAGGCCAATCTGGGTCACTCAAGGCTTGA | 1.71
51 | TCTCGGAGGAGACGAAAGGTCAGAGCTCGACATC | 3.44
52 | AGTCGAAGTTCACTAGGTAACGTAAGATTCAGCT | 2.91
53 | CGTCAAAGTTCAACTAAGATAACGTAAAGCACGC | 5.08
54 | TAGCCTAGGTCATTGGGCCAGTACAGTACGCATC | 3.67
55 | CGAAATAGGTCAGAACAGGACAGTGAAGGATGAT | 3.71
56 | CCTGCTAGGTCATGGTCAACTAATCTACAGTATG | 4.06
57 | CCTACTGGGCCAAGGACATTGATCAGTCAAAGCA | 0.145
58 | CATCCAAGGTCAATGCTAGGTCAGTGAAAGCATT | 5.04
59 | AGTCAAAGTTCATCTCGGTAACGTAAGATATGCT | 5.06
60 | GCTTGTTGATCAAGGTTAAGAAAGACTAAGCTAA | 0.66

Row | Sequence | PBM binding z-score
61 | AGTCAAAGTTCAGAACGAGGTAACGTAAAGCACG | 4.01
62 | CCTACTGGACCAAAGGTCATTGATTCCAATGCTC | 4.48
63 | CCTCGGAGGACAACAGGAGGTCAGAGTTGCCAGA | 2.83
64 | TCTTGTAGATCAATAGAGGTTAACAAAGTGCGCT | 1.02
65 | GCTGCTAGGTCAACTGATGGTCAGCCAAAGCTCG | 4.27
66 | ACTAGCAGGCCCAGGGTCACTCAAGATTAGTCCG | 2.27
67 | TCTGCTAGGTCAGTTGGTGAGCTAACGAGCTGCC | 3.16
68 | TCTGGGAGGACACGAAGGTCAGAGCTTTCCAGAG | 3.28
69 | ATCGAAAGGTCGTTAGGTGAGTATACAGAAAGGC | 3.53
70 | GCTTACGGGTCAAAGGTTATAGGATGAATAGAAT | 4.59
71 | TCTGCTAGGTCAACGCTGGTCAGCTAATCTGCTA | 4.16
72 | TTACCAAGGTGATCTGAGGTCGTTGATCCAACTC | 1.55
73 | CAGCCGAGGTCAGGGCCAGTATAGGAGGAACGTT | 4.81
74 | CCTCTGAGGACAGAAGGTCAGAGCTGTCCGCTTT | 3.44
75 | TAGCCTAGGTCATTGAGCCAGTATAGTACGCATC | 3.6
76 | AATACAGGGTCATCGTAGGCTAGAGTACGCACAG | 4.33
77 | TTACCAAGGTGAAAGGTCGATGATGCACGCCTTG | 2.98
78 | AAAGACAGGTGATGAAGGTAACTCAGGCTATCAT | 0.438
79 | CCTAGCAGGCCAATCTGGGTCAATCAAGGCTTGA | 1.31
80 | TCTATTAGTTGAAGGGCAGCCGACGAGTCCGTTT | 1.37

From the supplement of paper PMC6555819
